Experimental data reported in the supplement of paper PMC7156485.
“And” between values parts separate entries of the source, which are not always exact repeats. Equal values may be shown once. Where a name gives a salt, the structure may show the parent alone. Values without a mark were called inactive.

The molecules below were run on TDF (assay: H1.0 immunofluorescence intensity relative to DMSO (% of DMSO); higher = stronger H1.0 induction, active = 120 or more). Conditions: concentration: 10 µM; 24 h.
Procedure, shortened: (§1)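 For HCC1569 and TDF cells, compounds at 10 µM were applied for 24 h at 37 °C in triplicate in 384-well plates. Cells were fixed in 3.7% formaldehyde, stained for H1.0 and with DAPI, and imaged at ×10 over six fields per well. The endpoint, H1.0 nuclear intensity or cell number, is shown as percent of the plate control using the median of replicates. Positional effects were smoothed for HCC1569 only.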
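Also: TDF is a line of transformed human dermal fibroblasts of mesenchymal origin.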

Question: With `COC1=C2CC(C)=c3c(C(C)=O)c(OC)c(O)c4c3c2c2c(cc(OC)c3c(OC)cc(O)c4c32)C(=O)C1=O` [Hypocrellin B] as the molecule, how does the H1.0 immunofluorescence intensity read?
Answer: Its H1.0 immunofluorescence intensity is 97.1.

Question: For `Cc1cc(Cc2cc(C)cc(C(C)(C)C)c2O)c(O)c(C(C)(C)C)c1`, which H1.0 immunofluorescence intensity is on record?
Answer: The H1.0 immunofluorescence intensity was 96.7 and 99.5.

Question: For `OC[C@@H](O)[C@H]1NC[C@@H](O)[C@H]1O` [1,4-Dideoxy-1,4-imino-D-mannitol hydrochloride], which H1.0 immunofluorescence intensity is on record?
Answer: The H1.0 immunofluorescence intensity was 87.9.

Question: With `CCCCCCCCC(O)C=CC=CC=CC(O)CCCC(=O)O` (stereo not given) [Leukotriene B3] as the molecule, how does the H1.0 immunofluorescence intensity read?
Answer: The H1.0 immunofluorescence intensity was 98.7.

Question: `CCCCCC(O)C=CC1C(O)CC(O)C1CC=CCCCC(=O)O` (stereo not given) [Prostaglandin F2a] was tested. Which H1.0 immunofluorescence intensity did it give?
Answer: Its H1.0 immunofluorescence intensity is 97.6.

Question: With `COC(=O)c1c(-c2cc(OC)c(OC)c(OC)c2)c2ccnc(OCc3ncccn3)c2c(=O)n1Cc1ccnc(C)c1.Cl` as the molecule, how does the H1.0 immunofluorescence intensity read?
Answer: The H1.0 immunofluorescence intensity was 94.3.

Question: With `CN(C)c1nc(N)c(C(=O)N=C(N)N)nc1Cl.Cl` [5-(N,N-Dimethyl)amiloride hydrochloride] as the molecule, how does the H1.0 immunofluorescence intensity read?
Answer: Its H1.0 immunofluorescence intensity is 96.1.

Question: Which H1.0 immunofluorescence intensity does the source give for `NC(=O)c1ccccc1` [Benzamide] here?
Answer: The H1.0 immunofluorescence intensity was 99.2.

Question: With `Nc1[nH]nc2nc3ccccc3nc12` as the molecule, how does the H1.0 immunofluorescence intensity read?
Answer: The H1.0 immunofluorescence intensity was 101.

Question: `CCCCCC(O)C=CC1=C(CCCCCCC(=O)O)C(=O)CC1` (stereo not given) [Prostaglandin B1] was tested. Which H1.0 immunofluorescence intensity did it give?
Answer: Its H1.0 immunofluorescence intensity is 97.7.

These molecules were tested on HCC1569 (assay: H1.0 immunofluorescence intensity relative to DMSO (% of DMSO); higher = stronger H1.0 induction, active = 140 or more). Conditions: concentration: 10 µM; 24 h.
Procedure, shortened: as §1

Question: Which H1.0 immunofluorescence intensity does the source give for `O=Cc1c2[nH]c3ccccc3c2cc2[nH]c3ccccc3c12` [6-Formylindolo [3,2-B] carbazole] here?
Answer: The H1.0 immunofluorescence intensity was 100.

Question: How did the H1.0 immunofluorescence intensity turn out when `COc1cc2ccccc2cc1C(=O)OC(C)C(=O)NCc1ccc(F)cc1` (stereo not given) [IP3K Inhibitor] was run?
Answer: Its H1.0 immunofluorescence intensity is 115.

Question: Which H1.0 immunofluorescence intensity does the source give for `C#CC(N)CCC(=O)O` (stereo not given) [gamma-Acetylinic GABA] here?
Answer: Its H1.0 immunofluorescence intensity is 84.4.

Question: For `OC1C(O)C(O)C(O)C(O)C1O` (stereo not given) [1,2,3,4,5,6-cyclohexanehexol], which H1.0 immunofluorescence intensity is on record?
Answer: The H1.0 immunofluorescence intensity was 92.9.

Question: With `CCCC1OC2CC3C4CCC5=CC(=O)C=CC5(C)C4C(O)CC3(C)C2(C(=O)CO)O1` (stereo not given) [Budesonide] as the molecule, how does the H1.0 immunofluorescence intensity read?
Answer: Its H1.0 immunofluorescence intensity is 96.4.

Question: Which H1.0 immunofluorescence intensity does the source give for `COC1=CC(=O)CC(C)C12Oc1c(Cl)c(OC)cc(OC)c1C2=O` (single isomer, unassigned; (+)) [(+)-Griseofulvin] here?
Answer: Its H1.0 immunofluorescence intensity is 95.6.

Question: For `CN(C)CCC(c1ccc(Cl)cc1)c1ccccn1.O=C(O)C=CC(=O)O` (single isomer, unassigned; (+)) [(+)-Chlorpheniramine maleate], which H1.0 immunofluorescence intensity is on record?
Answer: Its H1.0 immunofluorescence intensity is 88.5.

Question: Which H1.0 immunofluorescence intensity does the source give for `COc1nc(C)nc(Cl)c1NC1=NCCN1.Cl` [Moxonidine hydrochloride] here?
Answer: Its H1.0 immunofluorescence intensity is 90.3.

Question: For `CN(C)CCCOC1C(C(O)CO)OC2OC(C)(C)OC21.Cl` (stereo not given) [Amiprilose hydrochloride], which H1.0 immunofluorescence intensity is on record?
Answer: Its H1.0 immunofluorescence intensity is 91.5.

Question: With `Cl.c1ccc(C2CCCC2NC2=NCCCCCCCCCCC2)cc1` (stereo not given) [MDL 12,330A hydrochloride] as the molecule, how does the H1.0 immunofluorescence intensity read?
Answer: Its H1.0 immunofluorescence intensity is 88.1.

Question: How did the H1.0 immunofluorescence intensity turn out when `COc1ccc2c(c1)c(CC(=O)O)c(C)n2C(=O)c1ccccc1` [1-benzoyl-5-methoxy-2-methylindole-3-acetic acid] was run?
Answer: Its H1.0 immunofluorescence intensity is 93.1.

Question: How did the H1.0 immunofluorescence intensity turn out when `CCn1cc(C(=O)O)c(=O)c2cc(F)c(N3CCN(C)CC3)cc21.CS(=O)(=O)O.O.O` [Pefloxacine mesylate dihydrate] was run?
Answer: Its H1.0 immunofluorescence intensity is 109.

Question: With `CCCCCCCCC=CCCCCCCCC(N)=O` [9,10-Octadecenoamide] as the molecule, how does the H1.0 immunofluorescence intensity read?
Answer: The H1.0 immunofluorescence intensity was 102.

Question: For `CCCCC1CCC(c2nc(-c3ccncc3)no2)CC1` (stereo not given) [4-[5-(4-butylcyclohexyl)-1,2,4-oxadiazol-3-yl]pyridine], which H1.0 immunofluorescence intensity is on record?
Answer: The H1.0 immunofluorescence intensity was 104.

Question: Which H1.0 immunofluorescence intensity does the source give for `COc1ccc(-c2cc(=O)c3c(O)cc(O)cc3o2)cc1` [Acacetine] here?
Answer: Its H1.0 immunofluorescence intensity is 90.7.

Question: How did the H1.0 immunofluorescence intensity turn out when `COc1cc(=O)n(C)c2c(OCC(O)C(C)(C)O)cccc12` (stereo not given) [Foliosidine] was run?
Answer: The H1.0 immunofluorescence intensity was 93.7.

Question: For `CCCC[C@@H](C=O)NC(=O)[C@H](CC(C)C)NC(=O)[C@H](CC(C)C)NC(C)=O`, which H1.0 immunofluorescence intensity is on record?
Answer: The H1.0 immunofluorescence intensity was 150 (active).

Question: For `Cl.O=c1n(CCCN2CCN(c3cccc(Cl)c3)CC2)nc2ccccn12` [Trazodone hydrochloride], which H1.0 immunofluorescence intensity is on record?
Answer: The H1.0 immunofluorescence intensity was 101.

Question: With `CCCCCCCCCCCCCC(=O)NC(C)C(O)c1ccccc1` [L-erythro MAPP] as the molecule, how does the H1.0 immunofluorescence intensity read?
Answer: The H1.0 immunofluorescence intensity was 108.

Question: Which H1.0 immunofluorescence intensity does the source give for `COc1ccc(-n2c(SCC#N)nc3sc4c(c3c2=O)CCCC4)cc1` here?
Answer: Its H1.0 immunofluorescence intensity is 108.

Question: How did the H1.0 immunofluorescence intensity turn out when `O=C(O)c1cc(=O)c2ccccc2[nH]1` [Kynurenic acid] was run?
Answer: Its H1.0 immunofluorescence intensity is 94.5.

Question: How did the H1.0 immunofluorescence intensity turn out when `CS(=O)c1ccc(-c2nc(-c3ccc(F)cc3)c(-c3ccncc3)[nH]2)cc1` (stereo not given) was run?
Answer: Its H1.0 immunofluorescence intensity is 104.

Question: For `CS(=O)(=O)CCNCc1ccc(-c2ccc3ncnc(Nc4ccc(OCc5cccc(F)c5)c(Cl)c4)c3c2)o1.Cc1ccc(S(=O)(=O)O)cc1.Cc1ccc(S(=O)(=O)O)cc1` [Lapatinib ditosylate], which H1.0 immunofluorescence intensity is on record?
Answer: The H1.0 immunofluorescence intensity was 110.

Question: Which H1.0 immunofluorescence intensity does the source give for `O=C(C1CCCCC1)N1CC(=O)N2CCc3ccccc3C2C1` (stereo not given) [Praziquantel] here?
Answer: The H1.0 immunofluorescence intensity was 106.

Question: `CCCCCC(O)C=CC=CC=CC(O)CC=CCCCC(=O)O` [8(S),15(S)-DIHETE all trans] was tested. Which H1.0 immunofluorescence intensity did it give?
Answer: The H1.0 immunofluorescence intensity was 101.

Question: `Nc1ncnc2c1ncn2C1OC(CO)C(O)C1O` (stereo not given) [Adenosine] was tested. Which H1.0 immunofluorescence intensity did it give?
Answer: The H1.0 immunofluorescence intensity was 93.6.

Question: With `CC1=C(CC(=O)O)c2cc(F)ccc2C1=Cc1ccc(S(C)=O)cc1` (stereo not given) [Sulindac] as the molecule, how does the H1.0 immunofluorescence intensity read?
Answer: The H1.0 immunofluorescence intensity was 100.

Question: With `COc1ccc(-c2cc(=O)c3ccc(O)cc3o2)cc1` [Pratol] as the molecule, how does the H1.0 immunofluorescence intensity read?
Answer: Its H1.0 immunofluorescence intensity is 105.

Question: `COc1cc(C2CC(=O)c3c(O)cc(O)cc3O2)ccc1O` (stereo not given) [Homoeriodictyol] was tested. Which H1.0 immunofluorescence intensity did it give?
Answer: Its H1.0 immunofluorescence intensity is 88.7.

Question: `NC(N)=NC(=O)c1nc(Cl)c(N)nc1N` [Amiloride] was tested. Which H1.0 immunofluorescence intensity did it give?
Answer: The H1.0 immunofluorescence intensity was 102.

Question: With `COC1=C2CC(C)=c3c(C(C)=O)c(OC)c(O)c4c3c2c2c(cc(OC)c3c(OC)cc(O)c4c32)C(=O)C1=O` [Hypocrellin B] as the molecule, how does the H1.0 immunofluorescence intensity read?
Answer: Its H1.0 immunofluorescence intensity is 93.7.

Question: Which H1.0 immunofluorescence intensity does the source give for `Cc1cc(Cc2cc(C)cc(C(C)(C)C)c2O)c(O)c(C(C)(C)C)c1` here?
Answer: The H1.0 immunofluorescence intensity was 90.7 and 88.8.

Question: `OC[C@@H](O)[C@H]1NC[C@@H](O)[C@H]1O` [1,4-Dideoxy-1,4-imino-D-mannitol hydrochloride] was tested. Which H1.0 immunofluorescence intensity did it give?
Answer: The H1.0 immunofluorescence intensity was 90.9.

Question: For `CCCCCCCCC(O)C=CC=CC=CC(O)CCCC(=O)O` (stereo not given) [Leukotriene B3], which H1.0 immunofluorescence intensity is on record?
Answer: Its H1.0 immunofluorescence intensity is 104.

Question: Which H1.0 immunofluorescence intensity does the source give for `CCCCCC(O)C=CC1C(O)CC(O)C1CC=CCCCC(=O)O` (stereo not given) [Prostaglandin F2a] here?
Answer: The H1.0 immunofluorescence intensity was 112.

Question: `COC(=O)c1c(-c2cc(OC)c(OC)c(OC)c2)c2ccnc(OCc3ncccn3)c2c(=O)n1Cc1ccnc(C)c1.Cl` was tested. Which H1.0 immunofluorescence intensity did it give?
Answer: The H1.0 immunofluorescence intensity was 95.2.

Question: `CN(C)c1nc(N)c(C(=O)N=C(N)N)nc1Cl.Cl` [5-(N,N-Dimethyl)amiloride hydrochloride] was tested. Which H1.0 immunofluorescence intensity did it give?
Answer: The H1.0 immunofluorescence intensity was 103.

Question: With `NC(=O)c1ccccc1` [Benzamide] as the molecule, how does the H1.0 immunofluorescence intensity read?
Answer: The H1.0 immunofluorescence intensity was 107.

Question: Which H1.0 immunofluorescence intensity does the source give for `Nc1[nH]nc2nc3ccccc3nc12` here?
Answer: Its H1.0 immunofluorescence intensity is 115.

Question: How did the H1.0 immunofluorescence intensity turn out when `CCCCCC(O)C=CC1=C(CCCCCCC(=O)O)C(=O)CC1` (stereo not given) [Prostaglandin B1] was run?
Answer: The H1.0 immunofluorescence intensity was 101.
